Test results: PubChem BioAssay (NCATS)
Inconclusive results are not listed. Unmarked numbers belong to inactive results. The list shows a part of the results. Entries that show only a call come without a potency. The source made the active and inactive calls. Calls follow the shape of the dose curve; as a rule, active = well fitted curve in the direction sought with a large enough effect; inconclusive = small, poorly fitted or top-dose-only effect, or another doubt; inactive = no such curve, though single readings can be large; an effect the other way counts as inactive or inconclusive.

Assays:
[1] = biological target: ATPase family AAA domain-containing protein 5 (Homo sapiens) (UniProt Q96QE3); test: qHTS screen for small molecules that inhibit ELG1-dependent DNA repair in human embryonic kidney (HEK293T) cells expressing luciferase-tagged ELG1: Hit Confirmation using MMS Stimulated ELG1 (AID 624249);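 also: cells co-treated with MMS at 10 µM final alongside compound; luminescence of ELG1-luciferase fusion read with Amplight reagent; series mostly up to about 46 µM; nearly all actives have a fitted effect of over 60% in size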
Outline: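 HEK293T cells carrying ELG1-luciferase, compounds added about 5 h after plating together with MMS at 10 µM final. Luciferase activity read 16 h after compound addition; suppression of signal scored.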

[2] = qHTS screen for small molecules that inhibit ELG1-dependent DNA repair: Hit Confirmation with MMS Viability (AID 624251); also: nearly all actives have a fitted effect of over 60% in size
Outline: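 Viability read-out: CellTiter-Glo, 16 h after compound addition. Cell line ELG1-luc HEK293T; DNA-damaging co-treatment MMS, 10 µM final.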

[3] = biological target: Rap guanine nucleotide exchange factor 3 (Homo sapiens) (UniProt O95398); test: Confirmatory qHTS for agonist of cAMP-regulated guanine nucleotide exchange factor 3 (EPAC1) (AID 1645881);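 also: EPAC1 catalysed release of BODIPY-GDP from Rap1B seen as fluorescence loss; nearly all actives have a fitted effect of over 75% in size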
[4] = biological target: Rap guanine nucleotide exchange factor 4 (Homo sapiens) (UniProt Q8WZA2); test: Confirmatory qHTS for agonist of cAMP-regulated guanine nucleotide exchange factor 4 (EPAC2) (AID 1645884);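 also: nucleotide exchange releases bodipy-GDP from Rap1 and this lowers its fluorescence; nearly all actives have a fitted effect of over 65% in size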
[5] = biological target: Rap guanine nucleotide exchange factor 4 (Homo sapiens) (UniProt Q8WZA2); test: Confirmatory qHTS for antagonist of cAMP-regulated guanine nucleotide exchange factor 4 (EPAC2) (AID 1645885); also: nearly all actives have a fitted effect of over 25% in size
[6] = biological target: Rap guanine nucleotide exchange factor 3 (Homo sapiens) (UniProt O95398); test: Counterscreen qHTS for antagonist of cAMP-regulated guanine nucleotide exchange factor 3 (EPAC1) (AID 1645888);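 also: fluorescence loss as bound BODIPY-GDP is released from Rap1B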
Outline: (§1)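 Rap1B–BODIPY-GDP (250 nM) with 50 uM GDP; compounds pin-transferred to 9.74 nM–152 uM final (activator) or from 7.32 nM upwards (inhibitor). Fluorescence Ex/Em 480/540 nm read at 5 and 30 min, then after adding cAMP or buffer, at room temperature.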

[7] = biological target: Rap guanine nucleotide exchange factor 3 (Homo sapiens) (UniProt O95398); test: Counterscreen qHTS for agonist of cAMP-regulated guanine nucleotide exchange factor 3 (EPAC1) (AID 1645889); also: nearly all actives have a fitted effect of over 40% in size
Outline: as §1

[8] = biological target: Lethal(3)malignant brain tumor-like protein 1 (Homo sapiens) (UniProt Q9Y468); test: qHTS Assay for the Inhibitors of L3MBTL1: Hit Validation (AID 540279); settings: L3MBTL1 methyl-lysine binding inhibition, biochemical qHTS; also: potency is read from the fitted curve at half-maximal effect; nearly all actives have a fitted effect of over 70% in size
Outline: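 L3MBTL1 (50 nM final) preformed 30 min with biotinylated H3(1-15)K9me1 peptide (75 nM), then compound 30 min at room temperature. Streptavidin donor and nickel chelate acceptor AlphaScreen beads (10 ug/mL each final) added for 30 min before read.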

[9] = qHTS Assay for the Inhibitors of L3MBTL1: Hit Validationin AlphaScreen Counterscreen (AID 602224)
Outline: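 Primary-screen actives were tested against a bead-bridging control: 1 nM biotinylated His6 joined streptavidin donor and nickel acceptor beads (10 ug/mL each). Incubations were 15 min with compound, then 30 min with beads, both at room temperature.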

[10] = biological target: Tumor susceptibility gene 101 protein (Homo sapiens) (UniProt Q99816); test: qHTS Assay for Iinhibitors of HIV-1 Budding by Blocking the Interaction of PTAP/TSG101: Hit Validation (AID 651600); also: nearly all actives have a fitted effect of over 70% in size
Outline: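 Fluorescence polarization binding assay: Tsg101 binding domain (10 uM) mixed with compounds and FITC-labeled PTAP peptide (50 nM) in HEPES pH 7.5, 0.15 M NaCl, 0.01% Tween 20, EDTA, TCEP; 20 min at r.t.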

[11] = biological target: Tyrosyl-DNA phosphodiesterase 1 (Homo sapiens) (UniProt Q9NUW8); test: Confirmation Assay for Inhibitors of Tyrosyl-DNA Phosphodiesterase (TDP1) (AID 489007); settings: recombinant human TDP1 enzymatic activity, dose-response; also: potency is read from the fitted curve at half-maximal effect; nearly all actives have a fitted effect of over 40% in size
Outline: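 Recombinant E. coli-expressed Tdp1 (1 nM final) was preincubated with compounds 15 min at room temperature, then reacted 5 min with 15 nM 5'-biotin/3'-phosphotyrosine-FITC DNA substrate; cleavage read as loss of AlphaScreen signal (10 ug/ml beads, 10 min).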

Chain of Rap guanine nucleotide exchange factor 3 (Homo sapiens) (O95398 whole entry, looked up): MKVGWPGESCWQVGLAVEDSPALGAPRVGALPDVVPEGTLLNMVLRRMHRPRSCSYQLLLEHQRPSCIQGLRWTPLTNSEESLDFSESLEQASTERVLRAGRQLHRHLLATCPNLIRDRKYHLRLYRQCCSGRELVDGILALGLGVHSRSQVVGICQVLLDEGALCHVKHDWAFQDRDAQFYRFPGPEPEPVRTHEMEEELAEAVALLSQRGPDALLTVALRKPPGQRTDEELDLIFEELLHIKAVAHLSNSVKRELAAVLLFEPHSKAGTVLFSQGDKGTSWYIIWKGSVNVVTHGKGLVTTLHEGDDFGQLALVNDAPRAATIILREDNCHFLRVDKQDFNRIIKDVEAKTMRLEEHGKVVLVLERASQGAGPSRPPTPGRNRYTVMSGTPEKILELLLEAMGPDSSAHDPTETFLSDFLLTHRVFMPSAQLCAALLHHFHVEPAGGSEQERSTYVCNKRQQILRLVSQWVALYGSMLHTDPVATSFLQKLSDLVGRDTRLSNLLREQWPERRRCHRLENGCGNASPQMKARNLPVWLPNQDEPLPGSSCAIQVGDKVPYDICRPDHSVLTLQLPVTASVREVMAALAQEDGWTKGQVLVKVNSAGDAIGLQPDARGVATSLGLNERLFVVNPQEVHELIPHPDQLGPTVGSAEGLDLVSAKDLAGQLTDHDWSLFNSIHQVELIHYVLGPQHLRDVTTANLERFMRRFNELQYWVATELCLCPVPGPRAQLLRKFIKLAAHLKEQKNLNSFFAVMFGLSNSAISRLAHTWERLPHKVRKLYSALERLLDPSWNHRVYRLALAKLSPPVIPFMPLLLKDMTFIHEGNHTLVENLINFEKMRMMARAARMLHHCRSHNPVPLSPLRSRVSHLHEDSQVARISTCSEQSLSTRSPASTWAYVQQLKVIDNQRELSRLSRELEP
Chain of Rap guanine nucleotide exchange factor 4 (Homo sapiens) (Q8WZA2 whole entry, looked up): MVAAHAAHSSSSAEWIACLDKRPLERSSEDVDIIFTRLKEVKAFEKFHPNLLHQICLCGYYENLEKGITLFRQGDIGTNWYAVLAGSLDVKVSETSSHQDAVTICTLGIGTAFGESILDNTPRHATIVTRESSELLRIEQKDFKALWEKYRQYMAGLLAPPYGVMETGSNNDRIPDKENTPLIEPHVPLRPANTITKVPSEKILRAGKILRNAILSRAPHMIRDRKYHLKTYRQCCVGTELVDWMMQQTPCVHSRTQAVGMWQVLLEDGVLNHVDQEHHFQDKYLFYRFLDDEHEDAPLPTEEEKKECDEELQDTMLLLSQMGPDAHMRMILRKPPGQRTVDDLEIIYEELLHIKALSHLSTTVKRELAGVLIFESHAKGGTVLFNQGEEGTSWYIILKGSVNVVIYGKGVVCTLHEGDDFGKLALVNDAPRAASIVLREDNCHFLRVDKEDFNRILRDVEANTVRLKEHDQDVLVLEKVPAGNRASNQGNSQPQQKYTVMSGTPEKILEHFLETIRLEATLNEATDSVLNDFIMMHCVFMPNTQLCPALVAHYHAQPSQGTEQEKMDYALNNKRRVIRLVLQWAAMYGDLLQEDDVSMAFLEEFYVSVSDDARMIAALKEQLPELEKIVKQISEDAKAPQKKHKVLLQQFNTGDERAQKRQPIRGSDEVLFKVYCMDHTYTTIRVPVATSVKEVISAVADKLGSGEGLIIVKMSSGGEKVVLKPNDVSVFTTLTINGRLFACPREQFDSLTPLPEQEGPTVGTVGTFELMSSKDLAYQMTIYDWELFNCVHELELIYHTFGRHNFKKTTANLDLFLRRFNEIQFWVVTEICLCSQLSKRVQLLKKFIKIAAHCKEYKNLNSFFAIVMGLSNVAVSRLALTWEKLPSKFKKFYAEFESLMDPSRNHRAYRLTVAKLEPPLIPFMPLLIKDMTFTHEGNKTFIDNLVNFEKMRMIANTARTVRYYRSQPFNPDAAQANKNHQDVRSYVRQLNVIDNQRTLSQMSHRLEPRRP
Chain of Lethal(3)malignant brain tumor-like protein 1 (Homo sapiens) (Q9Y468 whole entry, looked up): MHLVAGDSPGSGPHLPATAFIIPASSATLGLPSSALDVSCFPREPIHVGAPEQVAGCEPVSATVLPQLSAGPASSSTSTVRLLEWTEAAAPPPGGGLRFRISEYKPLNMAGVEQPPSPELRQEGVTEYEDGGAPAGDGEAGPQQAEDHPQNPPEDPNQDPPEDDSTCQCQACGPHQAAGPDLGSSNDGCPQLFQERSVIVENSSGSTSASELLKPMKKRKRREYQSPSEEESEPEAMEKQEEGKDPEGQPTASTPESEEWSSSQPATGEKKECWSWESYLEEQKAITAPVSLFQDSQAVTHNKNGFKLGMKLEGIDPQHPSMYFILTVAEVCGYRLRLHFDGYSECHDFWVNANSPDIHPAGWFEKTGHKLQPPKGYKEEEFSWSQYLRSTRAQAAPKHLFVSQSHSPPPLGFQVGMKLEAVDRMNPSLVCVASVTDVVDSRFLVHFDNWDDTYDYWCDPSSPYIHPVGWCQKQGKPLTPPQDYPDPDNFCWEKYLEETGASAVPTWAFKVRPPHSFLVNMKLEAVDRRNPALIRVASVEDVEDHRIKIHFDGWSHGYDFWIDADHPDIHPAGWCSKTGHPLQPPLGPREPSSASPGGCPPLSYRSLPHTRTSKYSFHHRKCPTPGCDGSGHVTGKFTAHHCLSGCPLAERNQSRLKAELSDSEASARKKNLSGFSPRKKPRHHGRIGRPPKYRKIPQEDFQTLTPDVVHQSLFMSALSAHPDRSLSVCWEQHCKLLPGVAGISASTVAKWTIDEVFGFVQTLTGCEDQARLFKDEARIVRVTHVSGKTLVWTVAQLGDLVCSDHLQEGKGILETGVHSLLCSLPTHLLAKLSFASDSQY
Chain of Tumor susceptibility gene 101 protein (Homo sapiens) (Q99816 whole entry, looked up, the tested form may be a part): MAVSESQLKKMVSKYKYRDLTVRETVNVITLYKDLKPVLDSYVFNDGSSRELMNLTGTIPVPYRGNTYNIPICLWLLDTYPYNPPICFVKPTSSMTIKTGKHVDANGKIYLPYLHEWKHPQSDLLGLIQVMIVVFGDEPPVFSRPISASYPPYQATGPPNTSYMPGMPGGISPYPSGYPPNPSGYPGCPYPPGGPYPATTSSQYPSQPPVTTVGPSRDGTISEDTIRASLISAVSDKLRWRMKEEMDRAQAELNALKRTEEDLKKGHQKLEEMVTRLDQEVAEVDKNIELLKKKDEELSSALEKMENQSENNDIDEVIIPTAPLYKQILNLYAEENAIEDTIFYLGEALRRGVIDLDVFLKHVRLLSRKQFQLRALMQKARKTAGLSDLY
Chain of ATPase family AAA domain-containing protein 5 (Homo sapiens) (Q96QE3 whole entry, looked up, the tested form may be a part): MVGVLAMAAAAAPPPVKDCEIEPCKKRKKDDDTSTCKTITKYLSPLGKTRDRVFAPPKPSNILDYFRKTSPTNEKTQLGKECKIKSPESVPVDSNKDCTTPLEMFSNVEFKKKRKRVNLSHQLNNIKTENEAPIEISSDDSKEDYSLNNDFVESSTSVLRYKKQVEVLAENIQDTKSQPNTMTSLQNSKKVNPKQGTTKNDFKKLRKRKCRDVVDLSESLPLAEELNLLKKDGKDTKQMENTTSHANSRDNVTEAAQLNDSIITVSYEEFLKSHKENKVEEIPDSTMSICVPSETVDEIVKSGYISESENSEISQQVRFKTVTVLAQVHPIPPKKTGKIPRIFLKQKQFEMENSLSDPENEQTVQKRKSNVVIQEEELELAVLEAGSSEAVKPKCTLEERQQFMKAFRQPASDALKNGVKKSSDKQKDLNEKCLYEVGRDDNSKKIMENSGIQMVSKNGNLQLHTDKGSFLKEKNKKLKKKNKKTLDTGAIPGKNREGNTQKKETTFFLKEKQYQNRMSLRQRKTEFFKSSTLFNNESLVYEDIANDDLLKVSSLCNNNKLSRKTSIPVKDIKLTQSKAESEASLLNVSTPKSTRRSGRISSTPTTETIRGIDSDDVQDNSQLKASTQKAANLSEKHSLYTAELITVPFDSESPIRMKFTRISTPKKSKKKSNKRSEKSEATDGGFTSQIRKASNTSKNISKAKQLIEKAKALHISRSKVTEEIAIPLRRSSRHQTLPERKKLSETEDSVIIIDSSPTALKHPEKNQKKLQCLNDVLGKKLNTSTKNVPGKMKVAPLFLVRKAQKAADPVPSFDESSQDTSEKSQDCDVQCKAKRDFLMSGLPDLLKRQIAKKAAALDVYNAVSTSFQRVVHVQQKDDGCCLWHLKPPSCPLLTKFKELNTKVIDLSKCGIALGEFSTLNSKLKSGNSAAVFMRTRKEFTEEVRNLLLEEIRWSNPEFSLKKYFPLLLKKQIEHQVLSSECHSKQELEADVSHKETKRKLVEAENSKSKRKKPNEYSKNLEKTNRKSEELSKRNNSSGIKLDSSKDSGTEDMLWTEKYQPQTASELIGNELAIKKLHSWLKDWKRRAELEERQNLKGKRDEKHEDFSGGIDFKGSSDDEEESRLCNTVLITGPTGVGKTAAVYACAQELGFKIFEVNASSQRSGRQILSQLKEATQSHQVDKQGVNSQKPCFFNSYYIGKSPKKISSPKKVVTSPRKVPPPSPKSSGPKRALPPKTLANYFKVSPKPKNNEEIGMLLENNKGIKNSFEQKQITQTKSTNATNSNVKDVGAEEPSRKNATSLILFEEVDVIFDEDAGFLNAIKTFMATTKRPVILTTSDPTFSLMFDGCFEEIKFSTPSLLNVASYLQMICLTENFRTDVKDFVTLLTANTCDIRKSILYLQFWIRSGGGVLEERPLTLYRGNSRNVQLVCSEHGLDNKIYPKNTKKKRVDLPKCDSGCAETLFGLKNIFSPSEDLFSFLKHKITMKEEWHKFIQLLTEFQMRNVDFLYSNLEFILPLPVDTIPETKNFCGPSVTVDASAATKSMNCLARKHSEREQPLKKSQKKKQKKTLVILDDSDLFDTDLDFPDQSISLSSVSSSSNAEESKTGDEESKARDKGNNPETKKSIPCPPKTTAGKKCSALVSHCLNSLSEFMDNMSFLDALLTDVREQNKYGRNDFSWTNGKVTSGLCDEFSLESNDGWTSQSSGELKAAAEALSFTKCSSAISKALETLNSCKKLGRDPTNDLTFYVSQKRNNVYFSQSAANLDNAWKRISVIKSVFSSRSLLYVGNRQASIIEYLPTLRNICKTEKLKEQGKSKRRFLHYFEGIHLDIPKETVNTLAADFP

In the case of `COc1cc(N)c(Cl)cc1C(=O)OCC(=O)c1ccc2c(c1)NC(=O)CO2`, the Potency [1] is reported as “inactive”, the outcome [2] is reported as “inactive” and the Potency [3] is reported as “inactive”. For the same compound, the Potency [4] was “inactive”, the Potency [5] was “inactive” and the Potency [6] was “inactive”. The Potency [7] was “inactive”.
For `Cc1ccc(/C=C/C(=O)Nc2ccc([N+](=O)[O-])c(NC(=O)/C=C/c3ccc(C)o3)c2)o1`, the Potency [8] was 3.77 µM (active), the outcome [9] was “inactive” and the Potency [3] was “inactive”. The activation [4] was 6% [at 17.1 µM, percent relative to cAMP agonist control], the Potency [5] was “inactive” and the activity change, negative = inhibition [6] was 4.14% [at 30.8 µM]. For the same compound, the activation [7] was 27.5% [at 30.8 µM].
For `N#Cc1c(-c2ccc(F)cc2)cc(-c2ccccc2)nc1SCC(=O)NCC(=O)O`, the Potency [3] was “inactive”, the Potency [4] was “inactive” and the outcome [5] was “inactive [at 12.7 µM]”. For the same compound, the Potency [6] was “inactive” and the Potency [7] was “inactive”.
For `Cc1ccc(Cn2c(C)nc3c(c2=O)c2nc4ccccc4nc2n3Cc2ccco2)cc1`, the Potency [8] was 23.8 µM (active), the outcome [9] was “inactive” and the Potency [3] was “inactive”. For the same compound, the Potency [4] was “inactive”, the Potency [5] was “inactive” and the Potency [6] was “inactive”. For the same compound, the Potency [7] was “inactive”.
With `COC(=O)c1cc2c(N)c(C(=O)c3ccc(Cl)cc3)sc2nc1C(OC)OC` the Potency [10] was “inactive”, the Potency [3] was “inactive” and the activation [4] was 5.58% [at 17.1 µM, percent relative to cAMP agonist control]. For the same compound, the Potency [5] was “inactive”, the activity change, negative = inhibition [6] was -4.3% [at 30.8 µM] and the activation [7] was 42.3% [at 30.8 µM].
With `O=C(O)c1ccccc1NC(c1ccccc1)c1ccc(Cl)cc1` (stereo not drawn) the Potency [3] was “inactive”, the Potency [4] was “inactive” and the Potency [5] was “inactive”. The Potency [6] was “inactive” and the Potency [7] was “inactive”.
With `NS(=O)(=O)c1ccc(N=Nc2ccc(=O)[nH]c2O)cc1` the Potency [11] was 6.31 µM (active), the Potency [3] was “inactive” and the activation [4] was -0.407% [at 17.1 µM, percent relative to cAMP agonist control]. For the same compound, the Potency [5] was “inactive”, the activity change, negative = inhibition [6] was -5.26% [at 30.8 µM] and the activation [7] was -0.888% [at 30.8 µM].
For `Cc1ccc(CSC2=NCCN2S(=O)(=O)c2ccc(F)cc2)cc1`, the Potency [3] was “inactive”, the activation [4] was 1.66% [at 17.1 µM, percent relative to cAMP agonist control] and the Potency [5] was “inactive”. For the same compound, the activity change, negative = inhibition [6] was -7.41% [at 30.8 µM] and the activation [7] was 4.55% [at 30.8 µM].
